# Measured values as given in PubChem BioAssay AID1974 (The Scripps Research Institute Molecular Screening Center, 2009).
# The campaign covered roughly 300,000 compounds. About 3,200 (1.1%) were called active.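 Rule for the calls: active = inhibition above the campaign mean inhibition plus 3 SD (cut at about 35% in these data); inactive = the rest.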 This excerpt belongs to a sample that is enriched for actives.
# Target: Glutathione S-transferase omega-1 (Homo sapiens) (UniProt P78417)
# Test: human GSTO1 enzyme inhibition – biochemical, fluorescence polarization, counter-screen for RBBP9 inhibitor project, primary screen (AID 1974);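 note: 0% = GSTO1-1 with DMSO and 100% = wells lacking GSTO1-1 enzyme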
# Conditions: recombinant GSTO1, activity-based probe fluorescence polarization; at 5.96 µM; active compounds read high
# Chain of Glutathione S-transferase omega-1 (Homo sapiens) (P78417 whole entry, looked up): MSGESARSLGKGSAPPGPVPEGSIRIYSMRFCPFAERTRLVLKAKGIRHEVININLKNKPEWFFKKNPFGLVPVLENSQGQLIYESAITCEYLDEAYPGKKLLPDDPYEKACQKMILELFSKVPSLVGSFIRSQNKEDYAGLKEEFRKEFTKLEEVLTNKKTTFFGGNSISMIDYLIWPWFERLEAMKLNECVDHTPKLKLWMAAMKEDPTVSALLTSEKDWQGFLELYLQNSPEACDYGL
row,SMILES,inhibition
1,CC(OC(=O)CNC(=O)c1cccc(F)c1)C(=O)NC1CCCCC1C (stereo not given),3.44% (inactive)
2,CC(C)CNC(=O)C(=O)Nc1ccc(N(C)C)cc1,4.12% (inactive)
3,CCCc1nc2ccccc2c(=O)n1/N=C/c1ccc(O)c(O)c1,45.8% (active)
4,COc1ccc(CN(C)C(=O)CC(c2ccccc2)c2ccccc2)cc1,-5.61% (inactive)
5,CCC1(CC)C(=O)C2=C3C1[C@H](C(=O)OC)C=C(C(=O)OC)C[C@H]3[C@H]1C(=O)N(Cc3ccccc3)C(=O)[C@H]1[C@H]2C (stereo not given in full),1.43% (inactive)
6,COc1ccc2oc(C(=O)N(CC(C)C)C3CCS(=O)(=O)C3)c(C)c2c1 (stereo not given),-0.98% (inactive)
7,CCOc1cc(/C=N/NC(=O)c2cccc(S(=O)(=O)N3CCOCC3)c2)ccc1OCC(=O)N(C)C,5.36% (inactive)
8,Cc1cccc(C(C)C)c1NC(=O)COC(=O)C1CC(=O)N(Cc2ccccc2)C1 (stereo not given),7.97% (inactive)
9,NC(=O)NC(=O)C(OC(=O)CCNS(=O)(=O)c1ccccc1)c1ccccc1 (stereo not given),-0.72% (inactive)
10,O=c1c2ccccc2ncn1/N=C/c1ccccc1,-0.07% (inactive)
11,CCOC(=O)COc1cc(O)c2c(=O)cc(-c3ccccc3)oc2c1,4.45% (inactive)
12,CCN(CC(=O)Nc1c(F)cccc1F)C(=O)C1CCC1,0.37% (inactive)
13,CCC(c1nnc(SCC(=O)NNC(=O)c2ccccc2)n1Cc1ccccc1)N(C)C (stereo not given),1.64% (inactive)
14,C=CCNC(=O)c1cc(-c2ccccc2O)on1,3.47% (inactive)
15,COc1ccccc1CN1CC(C(=O)NCCc2cn[nH]c2)CCC1=O (stereo not given),-2.71% (inactive)
16,CC(C)(C)n1nc(Cc2cccc3ccccc23)c(C#N)c1N,26.1% (inactive)
17,CN1c2ccc(C=O)c3c(C=O)ccc(c23)N(C)C1(C)C,72.9% (active)
18,CCC(C)N(C(=O)COC(=O)c1nc(Cl)ccc1Cl)C1CCS(=O)(=O)C1 (stereo not given),-3.44% (inactive)
19,CCOC(=O)C(C)N(c1ccccc1Cl)S(C)(=O)=O (stereo not given),2.86% (inactive)
20,O=[N+]([O-])c1ccc(C=Nc2ccc(Cl)cc2Cl)s1,38.5% (active)
21,Cc1ccc(SCCSc2ncccn2)cc1,-0.48% (inactive)
22,O=C(N/N=C/c1ccc(O)c(O)c1)C1c2ccccc2Oc2ccccc21,35.5% (active)
23,Cc1ccc(/C=N/NC(=O)CN2CCN(Cc3ccccc3)CC2)s1,-7.48% (inactive)

row,SMILES,inhibition
1,O=C(CNC(=O)c1cccnc1)N/N=C/c1cccnc1,-0.23% (inactive)
2,CC(=O)N(C)c1ccc(NC(=O)C(F)(F)F)cc1,2.55% (inactive)
3,COc1cccc(CC(=O)Nc2nc(-c3ccc(OC)c(OC)c3)cs2)c1,-14.6% (inactive)
4,Cc1cccc(C(=O)NCCCN(C)CCCNC(=O)c2cccc(C)c2)c1,-1.1% (inactive)
5,CN(C)C(=O)N=NC(=O)N(C)C,1.15% (inactive)
6,CCCc1nc2ccccc2c(=O)n1NC(=O)c1c(O)c2ccccc2[nH]c1=O,5.47% (inactive)
7,COC(=O)CCCC1=CC2=CC(=O)C(C)(OC(=O)c3cccs3)C(=O)C2=CN1CC(C)C (stereo not given),19.4% (inactive)
8,O=C(c1cccnc1)N(c1cc2sc(=O)oc2c2ccccc12)S(=O)(=O)c1ccccc1,66.5% (active)
9,O=C(NNc1ccccn1)c1ccc(Cl)nc1,12.7% (inactive)
10,COc1ccc(-n2ncc3c(SCC(=O)NNC(C)=O)ncnc32)cc1,-13% (inactive)
11,COc1c(O)cc2oc(-c3ccc(O)c(O)c3)cc(=O)c2c1O,37% (active)
12,O=C(OCC(=O)N1CCCC1=O)c1cc(S(=O)(=O)N2CCOCC2)ccc1Cl,82% (active)
13,COC(=O)c1ccc2ccccc2c1OC1OC(CO)C(O)C(O)C1NC(C)=O (stereo not given),2.04% (inactive)
14,CCOC(=O)c1cc(Sc2ccccc2N)cc(C(=O)OCC)n1,8.34% (inactive)
15,CCC1(c2ccccc2)NC(=O)N(CC(=O)Nc2ccccc2C(=O)NC2CCCC2)C1=O (stereo not given),8.02% (inactive)
16,Cc1nc2ccccc2c(=O)n1-c1ccc(NS(=O)(=O)c2ccc(F)cc2F)cc1,-1.88% (inactive)
17,Cc1csc(NC(=O)CSc2nc(=O)n(CCCN(C)C)c3c2CCC3)n1,10.8% (inactive)
18,Cc1coc2c(O)cc3c(c12)OC1(N2CCCCC2)C(=O)NCCCC31 (stereo not given),74.4% (active)
19,Cc1cc(C(=O)N/N=C/c2ccccc2[N+](=O)[O-])c(C)o1,-0.23% (inactive)
20,Oc1cc2c(cc1O)CN(C(=S)NCCc1ccc(Cl)cc1)CCC2,-0.15% (inactive)
21,Cn1c(-c2ccc(C(F)(F)F)cc2)cc2onc(-c3ccccc3)c2c1=O,4.73% (inactive)
22,COc1ccc(C(CCN(Cc2ccc(OC)c(OC)c2)C(=O)CCl)c2ccccc2)cc1 (stereo not given),87% (active)
23,O=[N+]([O-])c1ccc(N/N=C/c2ccccc2)cc1,2.07% (inactive)

row,SMILES,inhibition
1,C=CCOc1c(Br)cc(/C=N\n2nnnc2N)cc1OC,0.64% (inactive)
2,COc1ccc2c(c1)C(=O)Nc1cc(Cl)ccc1N2,9.43% (inactive)
3,O=[N+]([O-])c1ncc(Br)cc1Nc1ccccc1,13.4% (inactive)
4,COc1cc(/C=C2/C(=O)NN(c3cccc(Cl)c3)C2=O)cc(Br)c1O,-21.9% (inactive)
5,COc1cc(/C=N/NC(=O)c2cc(C)n(-c3ccc(F)cc3)c2C)cc(OC)c1O,35.7% (active)
6,Cc1oc2c(c1C(=O)N1CCOCC1)C(=O)c1ccccc1C2=O,49% (active)
7,CC(C)(C)OC(=O)c1c(N)n(CCCN2CCCC2=O)c2nc3ccccc3nc12,63.9% (active)
8,Cc1ccccc1NC(=O)COc1cccc2c1CCNC2=O,0.64% (inactive)
9,NNC(=O)c1oc2nc(-c3ccccc3)cc(-c3ccco3)c2c1N,38.1% (active)
10,CCCC(=O)Nc1ccc2c(c1)nc(CCNC(=O)c1ccco1)n2C,5.94% (inactive)
11,O=c1[nH]c(SCc2ccccc2)nnc1-c1ccccc1,-7.41% (inactive)
12,Cc1ccc(NC(=O)C(C)OC(=O)Cc2c[nH]c3ccccc23)cc1S(=O)(=O)N1CCOCC1 (stereo not given),11.7% (inactive)
13,CN(C)c1ccc(S(=O)(=O)NCC(=O)NCC2CCCCC2)cc1[N+](=O)[O-],-5.25% (inactive)
14,COCCn1c(SC(C)C(=O)NC2CC2)nnc1-c1cccc(C)c1 (stereo not given),12.9% (inactive)
15,Clc1ccccc1CSc1nnc(-c2ccco2)c(-c2ccco2)n1,53% (active)
16,Cc1cc(Cl)c(S(=O)(=O)NCC2CCCO2)cc1OCC(N)=O (stereo not given),-0.4% (inactive)
17,COc1ccc(NC(=O)CCC(=O)N2CCN(S(=O)(=O)c3ccc(C)cc3)CC2)c(OC)c1,-6.89% (inactive)
18,OCC[C@H]1C[C@@H](O)[C@H](O)[C@]2(OCCCc3ccccc32)O1,-3.33% (inactive)
19,Cc1cc(C)c(S(=O)(=O)NCC(c2ccc3c(c2)OCO3)N2CCOCC2)c(C)c1 (stereo not given),3.98% (inactive)
20,O=C(CSc1n[nH]c(-c2cccs2)n1)N1CCCCC1,0.4% (inactive)
21,Cn1c(-c2ccco2)nc2cc3ccccc3cc21,1.91% (inactive)
22,CC/C(=N/Nc1ccccc1)c1cnnc(SC)n1,46.9% (active)
23,COc1ccc(NC(=O)CN(C)C(=O)c2cccc(S(=O)(=O)N3CCN(c4ccccc4)CC3)c2)cc1,0.96% (inactive)

row,SMILES,inhibition
1,NC(=S)N/N=C/c1coc2cc(Cl)ccc2c1=O,0.72% (inactive)
2,CN1C(=O)CC(c2ccccc2)C1=O (stereo not given),7.68% (inactive)
3,CCCOc1ccc(/C=N/NC(=O)C2CC2)c(OCCC)c1,5.8% (inactive)
4,CC(C)CN(C(=O)COC(=O)c1ccc(Cl)c(N)c1)c1c(N)n(Cc2ccccc2)c(=O)[nH]c1=O,3.23% (inactive)
5,N#CC1=C(N)C(C#N)(C#N)[C@H](c2ccsc2)[C@H]2COCC=C12,10.3% (inactive)
6,CCN(CC(=O)Nc1c(F)cccc1F)C(=O)CN1c2cccc3cccc(c23)S1(=O)=O,0.89% (inactive)
7,CCOc1ccc(/C=C/C(=O)N(CC)CC(=O)NCc2cccs2)cc1OC,19.7% (inactive)
8,CC(Sc1nn(-c2ccc(Cl)cc2)c(=S)s1)C(=O)NCC1CCCO1 (stereo not given),-4.24% (inactive)
9,CN(C)CCc1c[nH]c2ccc(Cn3cncn3)cc12,4.56% (inactive)
10,Cc1cccn2c(=O)nc(SCC(=O)NCc3ccccc3Cl)nc12,0.44% (inactive)
11,COC(C[C@@H](O)C[C@H](O)[C@H](C)OCc1ccccc1)OC,3.16% (inactive)
12,Cc1ccc(/C=C2/SC(=S)N(CCC(=O)NCCCN3CCOCC3)C2=O)cc1,36.4% (active)
13,Cc1nn(Cc2ccccc2)c2c1C(c1ccccc1)C(C#N)=C(N)O2 (stereo not given),6.98% (inactive)
14,COc1ccccc1CCC(=O)OCC(=O)N1CCN(S(=O)(=O)c2ccc(C)cc2C)CC1,8.7% (inactive)
15,CC1CCN(C(=O)COC(=O)c2cc(S(=O)(=O)N3CCOCC3)ccc2Cl)CC1,-3.67% (inactive)
16,CS(=O)(=O)c1ccc(C(=O)OCC(=O)NNC(=O)COc2ccc(Cl)cc2)cc1,1.2% (inactive)
17,CCCn1c(C)cc(-c2csc(NC(=O)CCc3nc4ccccc4c(=O)[nH]3)n2)c1C,-4.01% (inactive)
18,CCOC(=O)c1c(NC(=O)c2ccc(S(=O)(=O)N(C)CC3CCCO3)cc2)sc2c1CC(C)(C)NC2(C)C (stereo not given),55.4% (active)
19,CCCC(=O)Nc1ncnc2c1ncn2[C@@H]1O[C@@H]2OP(=O)(O)OC[C@H]2[C@H]1OC(=O)CCC,-0.48% (inactive)
20,COc1ccc(S(=O)(=O)N2CCCCC2)cc1NC(=O)COc1ccccc1,-8.4% (inactive)
21,COc1cccc(N2CC(NC(=O)c3ccc4ccccc4c3)CC2=O)c1 (stereo not given),-0.99% (inactive)
